# Measurements as given in ChEMBL document CHEMBL3988442, “University of Dundee, Small-Polar-MMV Screening Library” (2021).
# Out of some 53,000 compounds screened, about 900 (1.7%) showed an effect of 50% or more. The sample as a whole holds a higher share of strong results than the screen did.
# Tested on: Mycobacterium tuberculosis
# Experiment: Cornell - Phenotypic assay to identify agents that inhibit growth of Mycobacterium tuberculosis
# Format: functional
# Parameters: scale not given: direction of the effect not stated beside the values
# Conditions: 10 mM as filed; unlikely as a test dose
row,Structure (SMILES),Percent Effect [%]
1,Cc1ccc(-c2nc(CN3CCn4c(C)nnc4C3)co2)cc1,-23.96
2,O=C(c1ccco1)N1CCO[C@@H]2CN(c3ccccc3)CC[C@@H]2C1,17.14
3,O=C(O)C(F)(F)F.O=C(O)C(F)(F)F.O=C(O)C(F)(F)F.c1cc(CNCC2OCCc3cn(CC4CCOCC4)nc32)ccn1 (stereo not drawn),-7.498
4,CN(C)CCN1C(=O)CCC12CCCN(C(=O)c1cccnc1)CC2.O=C(O)C(F)(F)F.O=C(O)C(F)(F)F (stereo not drawn),28.27
5,CNC(=O)[C@@H]1CN(Cc2ccccc2)C[C@H]1C(=O)c1ccc(F)cc1,28.54
6,Cc1nnc(CN(Cc2ccc3c(c2)OCO3)C2CCC(C)CC2)o1 (stereo not drawn),50.97
7,Cc1ccccc1CN1C[C@@H](C(=O)N2CCCCO2)C[C@H]2OCC[C@H]21.O=C(O)C(F)(F)F,19.61
8,CC(C)C(=O)NCCCNC(=O)Nc1cc(-c2ccccc2)ns1,30.68
9,O=C1CCC2(CCN(Cc3cscn3)CC2)CN1CCCO,5.461
10,CNC(=O)CC1CCN(C(=O)NCc2cn3c(C)cccc3n2)CC1,20.05
11,Cc1csc(CN2CC[C@H]3C[C@@H](c4nnc(C)[nH]4)O[C@@H]3C2)n1,-4.039
12,Cc1ccc(-c2noc(CN3CC(n4cc(C)cn4)C3)n2)cc1,41.03
13,Cc1nnc(N2CC[C@H]3C[C@@H](C(=O)NC4CCCC4)O[C@H]3C2)s1.O=C(O)C(F)(F)F,-17.08
14,O=S(=O)(N1CCCCC1)N1CCC(Oc2cnccn2)CC1,20.22
15,O=C(NCCc1cc(N2CCOCC2)nc(NC2CC2)n1)C1CC1,33.35
16,CCNC(c1cccnc1)c1ccc(F)c(C)c1 (stereo not drawn),-53.96
17,c1ccc(COC2CCN(c3cncc(-n4cccn4)n3)CC2)cc1,60.34

row,Structure (SMILES),Percent Effect [%]
1,Cc1cnc(N2CCCn3c(nnc3CN(C)C(C)C)C2)nc1.O=C(O)C(F)(F)F,8.261
2,CC(C)Cn1nc(-c2ccc(C(=O)O)cc2)cc1-c1ccc(F)cc1,92.09
3,O=C(O)C(F)(F)F.c1coc(CN2CCc3nnc(COc4cncnc4)n3CC2)c1,21.79
4,O=C(C1CCCC1)N1CCCC1c1nnc2n1CCCCC2 (stereo not drawn),-1.073
5,COc1cccc(NC(=O)Nc2ccc3c(c2)CC(=O)N3)c1,-2.338
6,CC(C)c1cc(C(=O)N2CCN(c3ccncc3)CC2)n(C)n1,12.8
7,CCn1nccc1CN(C)c1nc(N)nc2c1nc(C)n2C,-2.939
8,Cc1ccc(C)c(S(=O)(=O)CCN2CCCC2Cn2cncn2)c1 (stereo not drawn),23.02
9,O=C(c1n[nH]c2ccccc12)N1CCCC1c1noc(C2CC2)n1 (stereo not drawn),50.46
10,COc1ccc(-c2cc(C(=O)NCCC(C)C)n(C)n2)cc1,20.81
11,COC(=O)[C@@H]1Cc2c[nH]c3cccc(c23)[C@H](CC(C)C)N1,105.3
12,CCOC(=O)N1CCNC(c2cccs2)C1 (stereo not drawn),-4.593
13,CC(C)(Oc1ccc(F)cc1)C(=O)NCc1ccco1,22.85
14,COc1cccc(Cn2[nH]c(C)c3c(NC(=O)C(C)OC)nnc2-3)c1 (stereo not drawn),19.31
15,O=C(O)C(F)(F)F.O=C1COC2(CCN(Cc3nccs3)CC2)CN1c1ccccc1,8.785
16,COc1ccc(Cl)cc1CCNC(=O)NCc1ccncc1,59.54
